Test results taken from PubChem BioAssay (NCI).
The panel holds about 83,000 compounds, 20% with a hit somewhere; the sample as a whole holds those more often.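 96-well plates, one dose, 48 hours. Percent growth reported; active if below 10.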 Unmarked numbers belong to inactive results. The source made the active and inactive calls.

Key:
Assay in all cases: NCI-60 one-dose screen, 48 h (100 = growth as untreated, 0 = no growth, -100 = all killed)
Conditions in all cases: 10 µM unless noted
T-47D breast = test system: T-47D breast
BT-549 breast = test system: BT-549 breast
MDA-MB-435 melanoma = test system: MDA-MB-435 melanoma
SW-620 colon = test system: SW-620 colon
MCF7 breast = test system: MCF7 breast
HCT-116 colon = test system: HCT-116 colon
HCC-2998 colon = test system: HCC-2998 colon
KM12 colon = test system: KM12 colon

| Compound | growth (T-47D breast) | growth (BT-549 breast) | growth (MDA-MB-435 melanoma) | growth (SW-620 colon) | growth (MCF7 breast) | growth (HCT-116 colon) | growth (HCC-2998 colon) | growth (KM12 colon) |
| --- | --- | --- | --- | --- | --- | --- | --- | --- |
| Fc1ccc(Nc2ncnc3ccc(-c4cn[nH]c4)cc23)cc1Cl | -20.2% (active) | 58% | 79.8% | 78.1% | 23.3% | 51.2% | 85% | 67.1% |
| C=CCn1c(SCC(=O)Nc2ccc(C(=O)/C=C/c3cc(OC)c(OC)c(OC)c3)cc2)nnc1-c1ccc(OC)cc1 | -2.4% (active) | -23.8% (active) | -38.1% (active) | -6.73% (active) | 0.763% (active) | -29.4% (active) | -65.8% (active) | -33.7% (active) |
| COc1ccc(/C=C/C(=O)c2ccc(NC(=O)CSc3nnc(-c4cc(OC)c(OC)c(OC)c4)o3)cc2)cc1 | -44.5% (active) | -3.02% (active) | -39.2% (active) | -61.5% (active) | -30.8% (active) | -76.4% (active) | -72% (active) | -91.8% (active) |
| S=c1ssnc1-c1ccccn1 | 27.1% | 49.5% | 36% | 5.79% (active) | 27.4% | 6.31% (active) | – | 32.8% |
| O=C1/C(=C/c2cccc3cnccc23)Cc2cc(F)ccc21 | 42.7% | 89% | 101% | 101% | 58.9% | 80.7% | 106% | 92.1% |
| ClC1c2ccccc2CCc2ccccc21 | 74.6% | 93.8% | 110% | 101% | 92.1% | 72.7% | – | 109% |
| Cc1cc(SCc2ccc(Cl)cc2Cl)nc(SCc2ccc(Cl)cc2Cl)n1 | 114% | 106% | 97.2% | 101% | 92.8% | 95.9% | – | 97.4% |
| CCN(CC)CCC(C(=O)O)(c1ccccc1)c1ccccc1 | 77.7% | 95.6% | 98.3% | 97.9% | 91.8% | 90.9% | 106% | 100% |
| CS(=O)(=O)Nc1cccc(-c2ccc3ncnc(Nc4cncc(Cl)c4)c3c2)c1 | -21.9% (active) | 34.8% | 49.9% | 33.2% | 15.6% | 30.4% | 39.2% | 32.7% |
| COc1cc2c(cc1OCCCCC(=O)Nc1ccc(-c3nc4ccccc4s3)cc1)N=C[C@@H]1CCCN1C2=O | 14.7% | -76.4% (active) | -70.8% (active) | -16.9% (active) | 1.14% (active) | 5.56% (active) | -62% (active) | -58.7% (active) |
| Cc1nc(N)nc(SCc2ccccc2)c1Br | 65.2% | 76.4% | 111% | 104% | 79.8% | 89% | – | 98.6% |
| CCCC(=O)Oc1ccc(/C(=C(\C)c2ccc(OC)cc2)c2ccc(OCCN3CCCCC3)cc2)cc1 | 32.7% | 82.2% | 84.2% | 87.5% | 28.3% | 55.7% | – | 75.6% |
| O=C(Nc1cccc(-n2ccc3c(NC(=O)c4ccccc4)nccc32)c1)c1cc(N2CCOCC2)cc(C(F)(F)F)c1 | 66.3% | -13.1% (active) | -13.3% (active) | 14.2% | 21.3% | 1.44% (active) | 28.8% | -3.61% (active) |
| Cc1cn(C2CC(F)C(CO)O2)c(=O)[nH]c1=O (configuration not stated) | 98% | 80.7% | 78.2% | 115% | 113% | 95.6% | 100% | 99.1% |
| Cc1ccc2oc(=O)cc(C3C(C#N)=C(N)Oc4c3ccc3ccccc43)c2c1 (configuration not stated) | 69% | 70.2% | 6.57% (active) | 55% | 42.1% | 69.2% | – | 55.1% |
| Cc1ccc(=O)n(-c2ccc(Br)cc2F)c1 | 93.7% | 94.5% | 100% | 103% | 92.6% | 105% | – | 103% |
| O=C(Nc1ccc(-n2ccc3c(NC(=O)c4ccccc4)nccc32)cc1)Nc1cccc(C(F)(F)F)c1 | 57.6% | 74% | 61.4% | 63.4% | 47.7% | 4.34% (active) | – | 11.2% |
| CC1OC(n2c3ccccc3c3c4c(c5c6ccccc6[nH]c5c32)C(=O)N(CCN[C@@H]2CCC[C@H]2N)C4=O)CC(O)C1O (some centres not stated) | 19.6% | 23.8% | 18.4% | 5.32% (active) | -34% (active) | 9.41% (active) | – | 14.7% |
| COC(=O)c1oc2c(C(=O)/C=C/c3ccc(OC)cc3)c(OCCN3CCOCC3)ccc2c1C | 14% | -6.36% (active) | 20% | -96.8% (active) | – | -73.9% (active) | 23.7% | -10.1% (active) |
| COc1ccc2c(c1)C(=O)/C(=C/c1ccc(OCC(=O)c3ccc(Cl)cc3)cc1)O2 | 72.2% | 80.5% | 92.8% | 14.2% | – | 30.1% | 21.2% | 104% |
| C=C1C(=O)O[C@H]2[C@H]1CC/C(COC(=O)c1ccccc1)=C\CC[C@@]1(C)O[C@@H]21 | -18.7% (active) | -13.7% (active) | -3.73% (active) | -55.4% (active) | – | -86.6% (active) | 83.9% | 65.6% |
| S=C=NP1(N=C=S)=NP(N=C=S)(N=C=S)=NP(N=C=S)(N=C=S)=NP(N=C=S)(N=C=S)=N1 (configuration not stated) | 82.3% | 80.4% | 104% | 108% | – | 98.8% | 102% | 102% |
| CN1C(=O)C2(SCC(C(=O)NCC(=O)OC(C)(C)C)N2C(=O)C2CCCCC2)c2ccccc21 (configuration not stated) | 82.9% | 109% | 104% | 98.7% | – | 96.3% | 106% | 101% |
| CC(C)CNCC(O)COc1ccc(C(C)(C)c2ccc(OCC(O)CNCC(C)C)cc2)cc1 (configuration not stated) | -31.3% (active) | 69.4% | 7.56% (active) | 1.07% (active) | – | 0.347% (active) | -24.5% (active) | 37.1% |
| COc1ccc(-c2nnc(SCC(=O)Nc3ccc(C(=O)/C=C/c4ccc(Cl)cc4)cc3)o2)cc1OC | 90.1% | 57.3% | 81.1% | 101% | – | 75.6% | 96% | 97.9% |
| Nc1nccc2c1ccn2-c1cccc(NC(=O)c2ccc(N3CCOCC3)c(C(F)(F)F)c2)c1 | 45.7% | -5.74% (active) | 2.02% (active) | 25.5% | – | 7.23% (active) | 23.9% | -14.5% (active) |
| Cc1cccc(CC(=O)c2ccccc2)n1 | 94.2% | 111% | 99% | 91.3% | – | 90.5% | 94.6% | 88.1% |
| CC1=C2C(=C[C@@](C)(CO)[C@@H]2OC(=O)N(C)CCN(C)C(=O)OC(C)(C)C)C(=O)[C@](C)(O)C12CC2 | 45.2% | 56.8% | 72.6% | 71.3% | 34.8% | 15.9% | – | 74% |
| COc1ccc(/C=C/C(=O)c2ccc(Oc3ncnc4ccccc34)cc2)cc1OC | 52.3% | 60.6% | 39.1% | 32.2% | 8.88% (active) | -42.6% (active) | – | 22.6% |
